Legend:
[1] = system: T1, BIKE
T1 construct: gene BMP2K

[2] = system: BMPR1A
[3] = system: BMPR2
[4] = system: BMX
[5] = system: T2, BRK
T2 construct: gene PTK6

[6] = system: BUB1
[7] = system: CAMK2A
[8] = system: CAMK2D
[9] = system: CAMKK1
[10] = system: T3, CDC2L5
T3 construct: gene CDK13

[11] = system: CDK2
[12] = system: CDK4
[13] = system: CDK8
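Note: kd values determined as follow-up on hits from a single-replicate KINOMEscan panel screen.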

O=S(=O)(c1ccc(-c2ccnc3[nH]ccc23)cc1)N1CCCC1 [GSK846226]
Kd [1]: 7.2 µM

Cc1ccc(NC(=O)Nc2cccc(C(F)(F)F)c2)cc1 [GSK955403]
Kd [2]: > 10 µM

O=C1NC(=O)C(N2CCc3ccccc32)=C1c1ccccc1Cl [SB-373598]
Kd [3]: > 10 µM

NC(=O)c1nnc2ccccc2c1N
Kd [4]: > 10 µM

Cc1c(O)cccc1Nc1ccnc2ccc(C(F)(F)F)cc12.Cl [GW466413]
Kd [5]: 0.19 µM

O=C(O)COc1ncnc2cc(-c3ccc4[nH]ncc4c3)sc12
Kd [5]: > 10 µM

Cl.Oc1ccc(-c2nc(-c3ccccc3)[nH]c2-c2ccncc2)cc1 [SB-428218]
Kd [6]: 0.56 µM

CN(C)CCN(C)C(=O)c1cc(-c2ccncc2)c(-c2ccc(Cl)c(O)c2)o1.Cl.Cl [SB-710397]
Kd [6]: 0.39 µM

Cc1c(Cn2ccn3c(=O)cc(N4CCOCC4)nc23)cccc1C(F)(F)F [GSK2289044]
Kd [7]: > 10 µM

Cc1cc(-c2ccc3c(c2)CC[C@@H](N[C@@H](C)c2ccccc2)C3)cnc1N.Cl [GW412617]
Kd [8]: > 10 µM

Cc1cccc(-c2nc(C)cc(Nc3ccncc3)n2)n1 [GSK257997]
Kd [8]: > 10 µM

CC(C)(C)c1ccc(C(=O)Nc2cn3cc(Cl)ccc3n2)cc1
Kd [9]: > 10 µM

CCn1c(-c2ccccn2)nc2cnccc21 [SB-736398]
Kd [10]: > 10 µM

CCCc1ccc(S(=O)(=O)NC2CCN(c3ccnc(Nc4ccc(F)cc4)n3)C2)cc1 (stereo not drawn) [GSK1379715]
Kd [10]: > 10 µM

O=C(Nc1n[nH]c2nc(-c3nccs3)c(Br)cc12)C1CCCC1 [SB-742609]
Kd [11]: 0.28 µM
Kd [12]: 4.2 µM

O=C(Nc1n[nH]c2nc(-c3nccs3)c(Br)cc12)C1CC1 [SB-742251]
Kd [11]: 0.35 µM

O=C(Nc1n[nH]c2cc(-c3cccc(F)c3F)ccc12)C1CC1 [SB-733894]
Kd [13]: > 10 µM
